This passage reports growth inhibition results from PubChem BioAssay (NCI).

Assay [1] in a line: NCI Yeast Anticancer Drug Screen. Data for the rad50 strain (AID 155).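 Note: 0% = growth of vehicle-only cultures of the same strain.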 The settings on record: S. cerevisiae rad50 strain growth inhibition; at 50.0 µM; stronger effect = higher value. The gist of the method:
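Readout: growth inhibition relative to vehicle-treated cultures. Compound exposure was carried out in a genetically defined yeast strain deficient in DNA damage repair.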

Assay [2] is described as follows: NCI Yeast Anticancer Drug Screen. Data for the mec2-1 strain (AID 157). The settings on record: S. cerevisiae mec2-1 strain, at 50.0 µM, stronger effect = higher value. The gist of the method:
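Growth inhibition is read against vehicle-treated controls after compound exposure of the mec2-1 yeast strain, which is defective in DNA damage repair or cell cycle control.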

Assay [3] is described as follows: NCI Yeast Anticancer Drug Screen. Data for the sgs1 mgt1 strain (AID 161).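 Note: 0% = growth of cultures given vehicle only.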 The settings on record: S. cerevisiae sgs1 mgt1 strain, at 50.0 µM, stronger effect = higher value. The gist of the method: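 This yeast growth screen uses a strain with defined DNA-repair lesions; compound-treated growth is compared with vehicle-treated growth.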
Assay [4] is described as follows: NCI Yeast Anticancer Drug Screen. Data for the cln2 rad14 strain (AID 165).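 Note: 0% = growth equal to vehicle treated cultures.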 The settings on record: S. cerevisiae cln2 rad14 strain, at 50.0 µM, stronger effect = higher value. The gist of the method: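 Growth inhibition, relative to vehicle-treated controls, is the read-out. The test organism is a yeast strain with defined genetic alterations, cln2 rad14.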
Assay [5] can be described thus: NCI Yeast Anticancer Drug Screen. Data for the bub3 strain (AID 167). The following applies: S. cerevisiae bub3 mutant strain, at 50.0 µM, stronger effect = higher value. The gist of the method: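 Readout: yeast growth inhibition, expressed relative to vehicle-only wells. The test organism is a mutant strain from a panel with lesions in DNA repair or checkpoint genes.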
The nature of assay [6]: NCI Yeast Anticancer Drug Screen. Data for the mlh1 rad18 strain (AID 175). The settings on record: S. cerevisiae mlh1 rad18 strain growth inhibition; at 50.0 µM; stronger effect = higher value. In a few lines:
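Cells of a genetically altered yeast strain, deficient in DNA damage repair, were treated with compound. Their growth was then compared with that of vehicle-treated cultures to give inhibition.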

Molecules are shown by their SMILES. Compounds without any hit were thinned out: in the full panel of roughly 79,000, 15% have a hit. Values without a mark were called inactive. Activity calls are given as the source filed them. Cut-off read from the data, not from the text of the source: active = growth inhibition above about 70%; inactive = the rest. Where a SMILES comes first, the peptide text is derived from it. The star is where a group is joined. Trt = c1ccc(C(c2ccccc2)(c2ccccc2)*)cc1; Cbz = O=C(OCc1ccccc1)*

With `CC(C)(C)C(=O)Oc1ccc(/C=C/C(=O)c2ccc(OC(=O)C(C)(C)C)cc2)cc1`, the growth inhibition in assay [1] was -5.45%; in assay [2], -20.9%; in assay [3] it was -28%; in assay [4] it was -20.9%; in assay [5], -22.9%; in assay [6], -24.4%.
`[N-]=[N+]=CC(=O)c1cc(-c2ccccc2)nc2c(-c3ccccc3)cccc12`: the growth inhibition in assay [1] is 55.8%; in assay [2], 18.8%; in assay [3], 54%; in assay [4] it was 31.8%; in assay [5], 62.8%; in assay [6] it was 59.1%.
As for `Cc1cc(S(=O)(=O)Nc2n[nH]c(Nc3ccc(Cl)cc3)n2)c(S)cc1Cl`, the growth inhibition was -8.1% in assay [1]; -14.9% in assay [2]; 6.7% in assay [3]; 7.05% in assay [4]; 0.35% in assay [5]; 17.4% in assay [6].
Regarding `Brc1ccc(CN(Cc2ccccc2)Cc2ccccc2)cc1`, the growth inhibition in assay [1] is -13.3%; in assay [2], -8.3%; in assay [3] it was 1.55%; in assay [4], -10.4%; in assay [5], 10.7%; in assay [6], 4.75%.
For `COc1ccc(OC)c(C(=O)C2=C(c3cc(OC)ccc3OC)CCC2)c1`, the growth inhibition is 7.3% in assay [1]; 38.4% in assay [2]; 33.2% in assay [3]; 2.1% in assay [4]; 44.4% in assay [5]; 28.4% in assay [6].
In the case of `OCCCC1CCN(CCO)CC1`, the growth inhibition was -22.2% in assay [1]; -27.5% in assay [2]; -18.8% in assay [3]; 1.3% in assay [4]; -8.7% in assay [5]; -10.3% in assay [6].
On to `CN(CC(=O)c1ccc(Cl)cc1)Cc1cccc2ccccc12`, for which the growth inhibition in assay [1] is 18.2%; in assay [2], -5.8%; in assay [3], 51.4%; in assay [4] it was 11.7%; in assay [5] it was 22.9%; in assay [6], 38.8%.
With `CCOC(=O)c1ccc(N)c(C(O)(C(F)(F)F)C(F)(F)F)c1`, the growth inhibition is 94.5% (active) in assay [1]; 90.7% (active) in assay [2]; 94.1% (active) in assay [3]; 86.3% (active) in assay [4]; 92% (active) in assay [5]; 95.6% (active) in assay [6].
On to `CC(=O)N1CCC(=O)c2ccccc21`, for which the growth inhibition in assay [1] is 11.3%; in assay [2] it was 14.3%; in assay [3], -1.8%; in assay [4] it was 6.1%; in assay [5] it was -24.3%; in assay [6], -5.35%.
As to `O=C(O)C1OC1(c1ccccc1Cl)c1ccccc1Cl` (stereo not given), the growth inhibition in assay [1] is 7.3%; in assay [2] it was -13.2%; in assay [3], 7.8%; in assay [4], 1.55%; in assay [5] it was -3.3%; in assay [6], 9.55%.
On to `COC(=O)C(CO)NC(=O)C(CSC(c1ccccc1)(c1ccccc1)c1ccccc1)NC(=O)OCc1ccccc1` (stereo not given) (Cbz-Cys(Trt)-Ser-OMe; configuration not given here), for which the growth inhibition in assay [1] is 76.2% (active); in assay [2], 68.7%; in assay [3], 78.8% (active); in assay [4] it was 78% (active); in assay [5], 67.2%; in assay [6] it was 84.2% (active).
As to `Cc1[nH]ccc(=O)c1OC(=O)C12CC3CC(CC(C3)C1)C2`, the growth inhibition is 15.8% in assay [1]; 16.6% in assay [2]; 36% in assay [3]; 19.2% in assay [4]; 2.7% in assay [5]; 23% in assay [6].
Regarding `CC(=O)c1cc(C)c(O)c(C)c1`, the growth inhibition in assay [1] was -4.25%; in assay [2] it was -8.8%; in assay [3], 0.05%; in assay [4] it was -4.05%; in assay [5] it was -6.75%; in assay [6], -5.55%.
On to `CCOC([O-])=N/C(=N/[n+]1ccc(C)cc1)c1ccccc1`, for which the growth inhibition in assay [1] is 8.35%; in assay [2], 5.55%; in assay [3] it was -3.45%; in assay [4] it was -16.1%; in assay [5], -15.1%; in assay [6], -12.5%.
In the case of `O=C(/C=C/c1ccccc1)Sc1ccccc1`, the growth inhibition in assay [1] was -2%; in assay [2], -7.6%; in assay [3] it was 13.2%; in assay [4] it was -1.75%; in assay [5], -8.1%; in assay [6] it was 1.65%.
`CCCCCCCCCCC(CCCCCCCCCC)=NN=C(CCCCCCCCCC)CCCCCCCCCC`: the growth inhibition in assay [1] is -41.4%; in assay [2] it was 9.45%; in assay [3] it was 1.35%; in assay [4], 25.9%; in assay [5] it was 1.1%; in assay [6] it was -9.3%.
`c1ccc(CCCCc2ccccc2)cc1`: the growth inhibition in assay [1] is 25.1%; in assay [2], 3.2%; in assay [3], 14.1%; in assay [4], 6.4%; in assay [5] it was 3.35%; in assay [6] it was 11.4%.
As to `CCCCCC(=O)NC(=O)Nc1ccccc1OC`, the growth inhibition in assay [1] is -13.6%; in assay [2], -1.05%; in assay [3], -4.35%; in assay [4], -24.1%; in assay [5], 0.65%; in assay [6], -1.55%.
As for `COC1CCC(O)C(C=Nc2ccccc2)C1` (stereo not given), the growth inhibition in assay [1] is 4.8%; in assay [2] it was -1.85%; in assay [3] it was -11.8%; in assay [4] it was 4.35%; in assay [5], 8.5%; in assay [6], -18.8%.
As to `Nc1ccn(CCOC(=O)c2ccccc2)c(=O)n1`, the growth inhibition is -2% in assay [1]; -28% in assay [2]; -14.7% in assay [3]; -6.05% in assay [4]; 31.2% in assay [5]; 15.5% in assay [6].
